This is a sample that favours compounds with a hit; in the whole collection about 2.3% have one here.
Hsp90 Hop PPI = changes Hsp90-Hop TPR2A binding signal, up or down; AlphaScreen TPR2A-His6 binding biotin-Hsp90 C-terminal peptide; 71,000 compounds, 0.44% hits; Potency, µM (titrated, usually from 57 µM); AID 595; active means well fitted curve in either direction with a large enough effect; inconclusive means small, poorly fitted or top-dose-only effect, or another doubt
BRCT PPI green = blocks human BRCA1 BRCT binding to phosphopeptide, green readout. P38398. BRCA1 BRCT-phosphopeptide binding, green fluorescence polarization. Potency, µM (titrated, usually from 76.9 µM), most hits filed as inhibitors. 75,000 compounds, 0.05% hits
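Fluorescence polarization: His-tagged BRCT (~35 kDa BRCA1 C-terminus, 250 nM) bound to 100 nM fluorescein-labeled phosphorylated 10-aa BACH1 peptide, pH 7.3 phosphate buffer with DTT and Tween 20. Compounds incubated 12 min at room temperature; inhibition read as lowered polarization.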
DNA Pol III inh = inhibitors of bacterial DNA polymerase III holoenzyme | 71,000 compounds, 0.25% hits | Potency, µM (series often up to 57.1 µM) | reconstituted DNA polymerase III holoenzyme replication, biochemical
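Reconstituted *E. coli* holoenzyme (0.35 nM Pol III, 1 nM beta, 154 nM SSB, 2 nM primase) was preincubated with compound for 15 min at RT. Synthesis on 1.4 nM ssM13Gori ran 35 min, then was stopped with PicoGreen/EDTA and read as dsDNA fluorescence.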
BRCT inh red = disrupts BRCA1 BRCT binding to phosphoprotein, red fluorophore readout | BRCT-phosphopeptide binding, red fluorescence polarization | Potency, µM (top dose mostly 76.9 µM), hits mostly inhibitors | 75,000 compounds, 0.03% hits
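Fluorescence polarization: 100 nM His-tagged BRCA1 BRCT with 100 nM TAMRA-labelled phospho-BACH1 decapeptide, phosphate buffer pH 7.3 with 150 mM NaCl, DTT, 0.01% Tween 20; 12 min RT. Binding inhibition seen as FP decrease.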
YjeE inh = YjeE (TsaE) inhibition, E. coli. 71,000 compounds, 0.05% hits. P0AF67. purified YjeE enzyme, qHTS inhibition assay. AID 605. Potency, µM
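Purified YjeE (10 uM) with BODIPY Texas Red-labeled ADP probe (2 uM); compounds pin-transferred, 15 min at room temperature. Binding inhibition read as decreased fluorescence polarization; ADP titration as control.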
Tau filament bind = binders of human tau filaments. P10636. recombinant tau filaments, thioflavin S fluorescence, 15 h; filaments grown with octadecylsulfate alongside compound. Potency, µM (titrated, usually from 57.1 µM). 71,000 compounds, 2% hits;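 further: actives lower thioflavin S fluorescence by blocking filaments or displacing dye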
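Tau 2 uM in ThS buffer dispensed; compound added; 60 uM ODS added (finals 1 uM tau, 30 uM ODS); 15 h 37 C; fluor ex450/em510.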
Of the large screens only hits and unclear results are named; the others gave an inactive call; ! = repeats disagree. Unless noted, the call rests on the fitted dose curve; in most records, active means well fitted curve in the direction sought with a large enough effect; inconclusive means small, poorly fitted or top-dose-only effect, or another doubt; inactive means no such curve, though single readings can be large; an effect the other way counts as inactive or inconclusive.

COc1ccc(CCNC(=O)CC2Nc3ccccc3NC2=O)cc1OC (centres undefined)	none
COC(=O)NC1CCS(=O)(=O)C1 (centres undefined)	none
COc1ccc(OC)c(NC(=O)CSc2nnc(CNc3ccc(F)cc3)o2)c1	none
Cc1noc(C)c1-c1cncnc1NCc1cccnc1	none
Cc1ccccc1OC1C=CC(c2ccccc2)OC1CO (centres undefined)	none (no result: Hsp90 Hop PPI, DNA Pol III inh, YjeE inh, Tau filament bind)
COC(=O)c1ccc(NC(=O)N2CCOCC2)cc1	none
CCCCOCCCn1c(-c2ccco2)nc2nc3ccccc3nc21	Tau filament bind 2µM
CC(=O)N1CCN(c2ccc(NCc3ccc4c(c3)OCO4)cc2)CC1	Tau filament bind inconclusive
O=C(OCC(=O)c1ccccc1Br)c1ccccn1	Hsp90 Hop PPI 25.1µM
COCc1cc(=O)n2c(-c3ccc(C)cc3)n[nH]c2n1	Tau filament bind 15.8µM
O=c1cc(-c2ccccc2)oc2cc(O)c(O)c(O)c12	Hsp90 Hop PPI inconclusive, Tau filament bind 3.98µM
Cc1nn(C)c(C)c1N=Cc1c(O)ccc2ccccc12	Tau filament bind inconclusive
CCc1ccc2oc(-c3cc(N)cc(C)c3O)nc2c1	Tau filament bind 12.6µM
Cc1c(N=CC=Nc2c(C)n(C)n(-c3ccccc3)c2=O)c(=O)n(-c2ccccc2)n1C	none
CN1c2ccccc2C(C)(C)C12C=Cc1cc(O)ccc1O2 (centres undefined)	Hsp90 Hop PPI inconclusive, YjeE inh inconclusive, Tau filament bind 25.1µM
Cc1ccn2c(CCc3nnc4cc(C)ccn34)nnc2c1	none
Cc1ccc2nc(Nc3ccc4[nH]c(=O)[nH]c4c3)c(-n3nc(C)cc3C)nc2c1	Tau filament bind 0.631µM
N#Cc1cccc(-c2ccc3ncnc(NCCN4CCOCC4)c3c2)c1	none
Cc1nc2cncnc2n(Cc2ccccc2Cl)c1=O	Tau filament bind 15.8µM
Cc1ccc(O)c(N=CC2=C(O)c3ccccc3C2=O)c1	Hsp90 Hop PPI inconclusive, Tau filament bind 7.9µM
COc1ccc(C(=O)COC(=O)CN2CC(=O)Oc3ccccc32)cc1Br	Hsp90 Hop PPI 6.3µM
Nc1nc(N)c2nc(CNc3ccc(C(=O)N[C@H](CCC(=O)O)C(=O)O)cc3)cnc2n1	none
c1ccc(-c2nc3nc4ccccc4nc3n2Cc2ccco2)cc1	Tau filament bind 12.6µM
C=C(CC(=O)O)C(=O)O (tested in a mixture with another compound)	none
CN1CCN(CCCBr)CC1	none
COc1cc2nc(N3CC=[N+](C(=O)c4ccco4)CC3)nc(N)c2cc1OC	none
CCN1C(=O)/C(=C2\C=Cc3ccccc3N2CC)OC1=S	Tau filament bind 1µM
O=C(O)c1cc2nc3c(c(C(F)(F)F)n2n1)CCc1ccccc1-3	none
CCOC(=O)N1CCN(c2nc(SC)nc3sc4c(c23)CC(C)(C)OC4)CC1	Tau filament bind 15.8µM
CC(C)COC(=O)C(C#N)c1nc2ccccc2nc1N1CCN(Cc2ccc3c(c2)OCO3)CC1 (centres undefined)	Tau filament bind 2µM
CCC(=O)N1c2ccccc2-c2nnc(SC)nc2OC1c1ccc(N(C)C)cc1 (centres undefined)	Tau filament bind 25.1µM
CN(C)c1ccc(-c2nc(NC3CCNCC3)c3ccccc3n2)cc1	DNA Pol III inh inconclusive
COc1nc(N)nc2c1ncn2[C@@H]1C[C@H](O)[C@@H](CO)O1	none
Nc1ncnc2c1nc(Br)n2C1CC(O)C(CO)O1 (centres undefined)	none (no result: Hsp90 Hop PPI, DNA Pol III inh, YjeE inh, Tau filament bind)
COc1ccc(Oc2ncc3nc(-c4ccc(OC)cc4)c(=O)n(C4CC4)c3n2)cc1	none
COc1ccc(N2CCN(C(c3cccs3)C(C)NS(=O)(=O)c3ccccc3)CC2)cc1 (centres undefined)	Hsp90 Hop PPI inconclusive, Tau filament bind 15.8µM
Cc1ccc(-n2nc(C)c3c2OC(N)=C(C#N)C3c2ccco2)cc1 (centres undefined)	none (no result: Hsp90 Hop PPI, DNA Pol III inh, YjeE inh, Tau filament bind)
COc1cccc(-c2nccc(NCCc3c[nH]c4ccc(OC)cc34)n2)c1	Hsp90 Hop PPI inconclusive, Tau filament bind 25.1µM
c1ccc2c(NC3CCNCC3)nc(-c3ccoc3)nc2c1	none
Cn1c(=O)oc2cc(S(=O)(=O)NCCC(=O)N3CCc4ccccc43)ccc21	Tau filament bind 15.8µM
Oc1ccccc1-c1cc(-c2ccccc2Cl)[nH]n1	none
CCCN(CCC)C[C@@H]1CCCCN1CCNC(=O)N1c2ccccc2C(=O)Nc2cccnc21	Tau filament bind 39.8µM
CN(C)c1ccc(C(=C2C=CC(=[N+](C)C)C=C2)c2ccccc2)cc1	Hsp90 Hop PPI inconclusive, Tau filament bind 0.2µM!
CCc1ccc(C2C(C#N)=C(N)SC(N)=C2C#N)cc1	none
CN(C)Cc1ccccc1-c1nc(NC2CCNCC2)c2ccccc2n1	DNA Pol III inh 25.1µM
CN(C(=O)c1ccccc1C(=O)O)C1CC(C)(C)NC(C)(C)C1	none
Cc1ccccc1-c1ccc2ncnc(-n3ccnc3)c2c1	none
Cc1ccc(N(CC(=O)Nc2cccc(C)c2)S(=O)(=O)c2cccc3nonc23)cc1	Tau filament bind 15.8µM
Cc1onc(-c2ccccc2)c1C(=O)Nc1ccc2c(c1)OCO2	Tau filament bind 15.8µM
COc1ccccc1CN1CC[C@@]2(CCCN(C(=O)c3cc(C(F)(F)F)cc(C(F)(F)F)c3)C2)C1	none
O=C(CSc1nnc(-c2ccccc2)o1)N1CCN(c2ccccc2)CC1	Tau filament bind 10µM
COC(=O)c1cc(=O)c(O)c2c(O)c(O)ccc2c1	none (no result: Hsp90 Hop PPI, DNA Pol III inh, YjeE inh, Tau filament bind)
COc1ccc(Cn2c3nc4ccccc4nc3c3c(=O)n(Cc4ccco4)cnc32)cc1	Tau filament bind 15.8µM
FC(F)(F)c1cnc(Nc2ccc(N3CCOCC3)cc2)c(Cl)c1	Tau filament bind 31.6µM
CC1(C)CC(=O)C2=C(C1)Oc1ncn(Cc3ccco3)c(=N)c1C2c1ccccc1 (centres undefined)	Tau filament bind 15.8µM
COc1ccc(C2C(C(C)=O)=C(C)N=c3s/c(=C\c4ccc5c(c4)OCO5)c(=O)n32)c(OC)c1 (centres undefined)	Tau filament bind 4µM
Brc1ccc(-c2nn3c(-c4ccco4)nnc3s2)o1	DNA Pol III inh 25.1µM
COc1cccc(/C=C/C2=CC3(C)CC2(C)C(c2cccc(OC)c2)CC3=O)c1 (centres undefined)	none (no result: Hsp90 Hop PPI, DNA Pol III inh, YjeE inh, Tau filament bind)

High-throughput results deposited in PubChem BioAssay by National Center for Advancing Translational Sciences (NCATS).
